Assay outcomes (PubChem)
LMNA splice mod = LMNA splicing modulation; HeLa LMNA splicing GFP/RFP minigene ratio, 48 h; Potency, µM (top dose mostly 46.1 µM), for inactives: at the top dose ratio change, negative = inhibition, actives largely listed as inhibitors; actives 0.01% (n = 200,000); active means well fitted inhibition curve with a large enough effect in the signal ratio, with a control signal flat, not every such curve was filed as active; inconclusive means small, poorly fitted or top-dose-only effect, or effect the other way, or a change in a side signal; the % refers to the signal ratio; further: on the % scale 0 is the no-effect control and ±100 the full control effect
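Read-out is the ratio of GFP to DsRed2 object intensity, acquired by 488 nm laser-scanning cytometry on HeLa lamin A-EGFP minigene reporter cells. Compound incubation 48 hrs at 37 °C in Opti-MEM with 2% FBS; DMSO 0.5% final.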
HTT aggregate = inhibitors of mutant huntingtin aggregate formation in PC12 cells | PC12 HttQ103-GFP aggregates, Acumen cytometry, 40 h | Potency, µM (titrated, usually from 46.1 µM), inactives show at the highest dose activity change, negative = inhibition, most hits filed as inhibitors | actives 1.1% (n = 220,000); further: on the % scale 0 is the no-effect control and ±100 the full control effect; nearly all actives have a fitted effect of over 60% in size
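Compounds (qHTS titration) were added to PC12 cells expressing an ecdysone-driven HTT exon 1 Q103–GFP fusion after induction with 100 nM tebufenozide. Aggregate formation was measured as GFP objects in cell lysates.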
ALDH1A1 inh = inhibitors of human aldehyde dehydrogenase 1A1 | actives 7.3% (n = 220,000) | Purified ALDH1A1, NADH fluorescence, propionaldehyde substrate | AID 1030 | Potency, µM (doses to about 75.3 µM), inactives show at the top dose activity, negative = inhibition, usual class: inhibitors | P00352; active means well fitted inhibition curve with a large enough effect, not every such curve was filed as active; inconclusive means small, poorly fitted or top-dose-only effect, or another doubt; inactive means no such curve, though single readings can be large or run the other way;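 further: plate controls were no enzyme wells and a reference inhibitor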
Target sequence (P00352 whole entry, looked up): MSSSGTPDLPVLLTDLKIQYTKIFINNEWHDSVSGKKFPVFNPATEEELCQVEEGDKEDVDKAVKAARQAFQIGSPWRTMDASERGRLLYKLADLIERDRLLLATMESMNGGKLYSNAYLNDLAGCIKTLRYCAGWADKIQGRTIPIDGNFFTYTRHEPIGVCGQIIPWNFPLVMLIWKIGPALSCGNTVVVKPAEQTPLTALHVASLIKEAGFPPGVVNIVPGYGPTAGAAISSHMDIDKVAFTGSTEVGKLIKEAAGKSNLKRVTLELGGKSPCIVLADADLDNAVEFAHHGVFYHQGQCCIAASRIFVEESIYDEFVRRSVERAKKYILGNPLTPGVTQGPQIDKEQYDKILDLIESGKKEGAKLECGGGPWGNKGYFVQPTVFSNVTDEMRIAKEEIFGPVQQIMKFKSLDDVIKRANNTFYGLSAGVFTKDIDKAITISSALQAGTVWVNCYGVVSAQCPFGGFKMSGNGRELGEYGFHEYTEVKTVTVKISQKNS
HPGD inh = HPGD (human) dehydrogenase inhibition. P15428. purified HPGD, NADH fluorescence kinetic, PGE2 substrate. Potency, µM, inactives show at the highest dose activity change, negative = inhibition, actives largely listed as inhibitors. actives 4.3% (n = 150,000). AID 894; active means well fitted inhibition curve with a large enough effect, not every such curve was filed as active; inconclusive means small, poorly fitted or top-dose-only effect, or another doubt; inactive means no such curve, though single readings can be large or run the other way; further: on the % scale 0 is the no-effect control and ±100 the full control effect
Target sequence (P15428 whole entry, looked up): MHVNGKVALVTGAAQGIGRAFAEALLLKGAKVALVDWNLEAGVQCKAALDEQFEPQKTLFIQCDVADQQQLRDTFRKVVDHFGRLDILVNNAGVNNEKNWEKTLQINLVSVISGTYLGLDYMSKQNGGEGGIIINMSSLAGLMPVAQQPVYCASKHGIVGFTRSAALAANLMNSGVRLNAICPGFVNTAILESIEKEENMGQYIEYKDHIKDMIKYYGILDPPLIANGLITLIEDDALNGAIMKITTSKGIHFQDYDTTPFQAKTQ
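NADH formation kinetics: reaction with 30 uM PGE2 and 1 mM NAD+ (final), 20 nM enzyme, Tris-HCl pH 8 with Tween 20, after 15 min compound preincubation at room temperature. Fluorescence change, last versus first of five reads.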
Luc counter = counter-screen: inhibitors of Kinase-Glo firefly luciferase | Q27757 | Kinase-Glo luciferase, ATP luminescence, 8 min | Potency, µM (doses to about 38.3 µM), inactives show top-dose activity change, negative = inhibition, hits mostly inhibitors | actives 0.28% (n = 200,000); further: on the % scale 0 is the no-effect control and ±100 the full control effect; nearly all actives have a fitted effect of over 60% in size
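Luminescence was the read-out, taken after 8-minute incubation at ambient temperature. Luciferase turned over luciferin with 10 uM ATP in imidazole pH 7.2 buffer containing KCl, MgCl2, Tween 20 and BSA.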
HTT ATP protect = protects HTT-Q103 PC12 cells, measured by ATP; Potency, µM (doses to about 56.4 µM), for the others: cytoprotection (ATP increase), actives largely listed as activators; PC12 HTT-Q103 induced, cytoprotection, ATP luminescence, 40 h; actives 0.14% (n = 230,000); AID 1471; further: % of control where 0% means no effect; nearly all actives have a fitted effect of over 45% in size
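Rat PC12, Q103 Htt exon1-GFP fusion, ecdysone promoter; tebufenozide inducer 100 nM final; compound titration; qHTS, 1500 cells/well; ATPlite luminescent read.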
* marks the source's active call; other numbers are inactive results; ? = inconclusive; . = no result shown; [ ] = dose if it differs, or a comment. This is a sample that favours compounds with a hit; in the whole collection about 9% have one here. Unless noted, the call rests on the fitted dose curve; in most records, active means well fitted curve in the direction sought with a large enough effect; inconclusive means small, poorly fitted or top-dose-only effect, or another doubt; inactive means no such curve, though single readings can be large; an effect the other way counts as inactive or inconclusive. Potency means the concentration at half of the fitted maximal effect.

SMILES | LMNA splice mod | HTT aggregate | ALDH1A1 inh | HPGD inh | Luc counter | HTT ATP protect
N#Cc1ccc(Cl)cc1NC(=O)COC(=O)[C@H](CCC(N)=O)NC(=O)c1ccc(F)cc1 | -7% | 7% | -24% | -8% | 3% | .
O=C(Cn1cnc2ccccc21)NCCCN1CCOCC1 | -8% | -11% | 1% | -13% | 0% | 3%[0.074 µM]
O=C(Cn1c(=O)ccc2cc(S(=O)(=O)N3CCCC3)ccc21)NCc1ccc(F)cc1 | 6%[46 µM] | . | . | . | . | .
O=C(CN1C(=O)c2cccc3cccc1c23)NCc1ccc2c(c1)OCO2 | -11% | -13% | -6% | -26% | -3% | -11%[0.074 µM]
C=CCNc1nc2c(c(=O)n(C)c(=O)n2C)n1CC | -2% | 13µM* | 11% | -18% | -1% | -28%
COC(=O)c1ccccc1NC(=S)NC(=O)C1CC1 | 4% | 3%[9.22 µM] | ? | -10% | 8% | -13%
CCOc1cc(CNc2ccc3c(c2)CCC3)ccc1OC | 5% | 7%[9.22 µM] | 20µM* | -14% | 3% | 11%
Cc1ccc(Cc2c[nH]c(=S)s2)cc1 | . | ? | 8.9µM* | . | -1% | 23%[10 µM]
Cc1ccccc1-n1c(-c2ccc3ccccc3n2)n[nH]c1=S | . | -1%[9.22 µM] | . | . | . | 0%[10 µM]
Cc1ccn2c(C=O)c(-c3ccc(F)cc3)c(C=O)c2c1 | . | -20% | 13µM* | . | -2% | -37%
CC1CCc2nn(CC(=O)NCCC3=CCCCC3)cc2C1 (stereo not given) | -5% | -20% | ? | -3% | 3% | 10%[10 µM]
CCCc1ccc(S(=O)(=O)NCCc2ccncc2)cc1 | ? | ? | ? | -4% | -1% | -5%
O=C(O)C1CCCCN1S(=O)(=O)c1ccc(Cl)s1 (stereo not given) | 2% | 12% | 16µM* | -10% | 11% | -3%
C1=CCC(CN2CCN(C3CCCCCC3)CC2)CC1 (stereo not given) | . | -7% | -13% | . | -2% | -35%
CN(C1=NC(=O)CS1)c1ccc(O)cc1 | . | 9%[9.22 µM] | . | . | . | 15%[10 µM]
CSC1=NC2(CCN(C(=O)NC3CCCCC3)CC2)N=C1c1ccc(C(C)(C)C)cc1 | 16%[46 µM] | . | . | . | . | .
COc1ccccc1N1CCN(Cc2nc(N)nc(Nc3ccc(C)c(Cl)c3)n2)CC1 | -10% | -23% | ? | -8% | 1% | -11%[10 µM]
CSc1ccccc1NC(=O)COc1ccccc1Cl | 11% | 5% | -12% | 25µM* | -5% | -13%
S=c1[nH]nc(-c2ccccn2)n1/N=C/c1c(Cl)cccc1Cl | . | -10%[9.22 µM] | 18µM* | . | . | -12%[10 µM]
CC(C)CC(C(=O)NC1CCCC1)N(Cc1cccs1)C(=O)c1snc(C(N)=O)c1N (stereo not given) | 0% | 11% | 8% | ? | -2% | -9%[10 µM]
COc1ccc(NCc2cccn2-c2nnc(N3CCC(C)CC3)s2)c(OC)c1 | -11%[46 µM] | . | . | . | . | .
CCOC(=O)c1cnc(-n2nc(C)cc2C)nc1NNc1nc(-c2ccccc2)cc(-c2ccccc2)n1 | ? | 10µM* | 3% | -10% | 1% | 32%[10 µM]
Cc1ccc(S(=O)(=O)NCCN=C(CN2CCCC2)NS(=O)(=O)c2ccc(C)cc2)cc1 | 4% | ? | 4.5µM* | 1% | -2% | -25%
NC(=O)NNc1cccc(Cl)n1 | . | 14% | 35µM* | . | 4% | -8%
Cc1cc(C)c2c(=O)n(CC(=O)NCCCN3CCOCC3)sc2n1 | 4% | -8% | ? | ? | 7.9µM* | 6%[10 µM]
SMILES | LMNA splice mod | HTT aggregate | ALDH1A1 inh | HPGD inh | Luc counter | HTT ATP protect
O=C(/C=C/c1ccc2c(c1)OCCCO2)c1ccc2ccccc2c1O | ? | ? | -2% | -9% | -2% | 15%[10 µM]
O=C(O/N=C1\CCS(=O)(=O)c2sccc21)c1ccc(F)cc1 | 2%[46 µM] | -1% | -3% | . | -1% | -10%
CC(C)CC(=O)c1c[nH]c(C(=O)NCC2CCCO2)c1 (stereo not given) | 0% | 13% | ? | 20µM* | 1% | 1%
Cc1cccc(OCC(=O)Nc2ccc3oc(-c4ccccc4F)nc3c2)c1 | 21%[46 µM] | . | . | . | . | .
O=C1/C(=C/c2ccco2)SC(=S)N1C1CCS(=O)(=O)C1 (stereo not given) | ? | 4.5µM* | 8.9µM* | . | -12% | -98%[10 µM]
O=C(CCC(=O)N/N=C/c1ccccc1O)NCc1ccccc1 | 4% | 10µM* | -3% | -27% | 0% | 4%[10 µM]
CS(=O)(=O)Nc1ccc(S(=O)(=O)N2CCCC2)cc1 | 17%[46 µM] | 6%[9.22 µM] | ? | . | -1% | 12%[10 µM]
Cc1ccc(N2C(=O)c3cccc4c(Oc5ccccc5[N+](=O)[O-])ccc(c34)C2=O)c(C)c1 | ? | -7% | ? | -8% | 5% | -11%[10 µM]
COc1cc(NC(=S)NC(=O)c2c(OC)cccc2OC)ccc1NC(=O)c1cccs1 | 11% | 13% | -8% | -8% | 3% | -15%
CCCc1ccc(-c2c(C)sc(N)c2C#N)cc1 | -2% | -14% | 20µM* | -26% | 0% | -27%
Cc1ccc(NC(=O)c2cccc(Cl)c2)nc1 | -4% | -8% | ? | -27% | 11µM* | -27%[10 µM]
CCOC(=O)C1CCCN(C2CC(=O)N(c3ccc(N4C(=O)CC(N5CCCC(C(=O)OCC)C5)C4=O)cc3)C2=O)C1 (stereo not given) | . | 20% | 3.2µM* | . | -1% | -18%
CCc1ccc(/C=C2/SC(N3CCOCC3)=NC2=O)cc1 | . | 8%[9.22 µM] | . | . | . | 17%[10 µM]
COC(=O)[C@@]1(Cc2ccc(F)cc2)[C@H]2c3cc(C(=O)N4CCCC4)n(Cc4cc(C)n(C)n4)c3C[C@H]2CN1C(=O)c1ccccc1 | . | . | 4% | -13% | -1% | 0%
CCCCCn1ccc(=O)c2c(C(F)(F)F)nccc21 | ? | 11µM* | -2% | -25% | 2% | 22%[10 µM]
OCCNc1nc(N2CCN(Cc3ccccc3)CC2)nc2ccccc12 | 11% | -1% | -8% | -14% | -2% | -33%
CNC(=S)N1N=C(c2ccc(Br)cc2)CC1c1ccc(OC)cc1 (stereo not given) | ? | 13% | 7.1µM* | 35µM* | -5% | 14%[10 µM]
COc1cc(N(C)C)c([N+](=O)[O-])cc1C(=O)N1CCN(Cc2ccccc2)CC1 | -3%[9.22 µM] | ? | 10µM* | . | -2% | -30%
CS(=O)(=O)N(CC(=O)Nc1cccnc1)c1ccc2c(c1)OCCO2 | -3% | -5% | 15% | -6% | 2% | 4%
COCc1cc(=O)[nH]c(SCC(=O)c2ccccc2)n1 | . | -10%[9.22 µM] | -4% | . | . | 2%[10 µM]
